According to PubChem BioAssay AID485364 (National Center for Advancing Translational Sciences (NCATS), 2010):
The campaign covered roughly 360,000 compounds. About 11,000 (3.1%) were called active. Another 4% or so got no clear call; they are omitted. For the sample, actives were picked, then their nearest neighbours and some compounds at random. Values without a mark were called inactive. Calls come from the whole dose curve; as a rule, active = well fitted inhibition curve with a large enough effect; inconclusive = small, poorly fitted or top-dose-only effect; inactive = no such curve, though single readings can be large or run the other way.

target: Schistosoma mansoni thioredoxin glutathione reductase (TGR) (UniProt Q962Y6); assay: qHTS Assay for the Inhibitors of Schistosoma Mansoni Peroxiredoxins; conditions: purified TGR, DTNB reduction, TNB absorbance 405 nm; series mostly up to 114 µM; activity change, negative = inhibition: at the top concentration; note: nearly all actives have a fitted effect of over 60% in size
How it was run: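 First, TGR (20 nM dispensed) and NADPH were mixed with compound. Second, a 15 min room-temperature incubation followed. Third, further NADPH and then DTNB were added to start the reaction. Finally, TNB absorbance was monitored kinetically.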
% is set by controls: 0 for no effect and ±100 for the full control effect; potency is the fitted concentration of half-maximal effect.

Compound | activity change, negative = inhibition | Potency
COc1ccccc1CCNC(=O)c1cccn1-c1nnc(N2CCCCC2)s1 | 5.45% | –
Cc1cc(C)cc(C(=O)NC2C(=O)N3C(C(=O)O)=C(CSc4nnc(C)s4)CSC23)c1 (stereo not drawn) | – | 5.01 µM (active)
O=C1C(=O)N(CCCO)C(c2ccccc2)/C1=C(\O)c1ccc(Br)cc1 (stereo not drawn) | 11.9% | –
C=CCc1c(C)nc2cc(-c3ccccc3)[nH]n2c1=O | 72.4% | –
CCOC(=O)c1cccc(NC(=O)Cn2cnc3nc4c(cc3c2=O)CCCC4)c1 | 8.05% | –
COc1ccccc1CNC(=O)C(=O)NCC(c1cccs1)S(=O)(=O)c1cccs1 (stereo not drawn) | – | 25.1 µM (active)
CCOC(=O)C1(Cc2ccccc2C)CCCN(S(C)(=O)=O)C1 (stereo not drawn) | 4.13% | –
CC(C)NS(=O)(=O)c1ccc(NC(=O)c2cccnc2)cc1 | 0% | –
COC(=O)c1c(C)[nH]c(C(=O)/C=C/c2ccc(Cl)cc2)c1C | -5.56% | –
CC1CN(C(=O)N2CCC(C(=O)NCc3ccco3)CC2)c2cc(Cl)ccc2O1 (stereo not drawn) | 2.23% | –
O=C(O)CCn1cc(/C=C/C(=O)c2ccc(Cl)cc2)c(-c2cccc(Br)c2)n1 | 8.71% | –
COc1cc(NC(=O)Nc2ccc(C)cc2)cc([N+](=O)[O-])c1 | -6.62% | –
Cc1ccccc1CS(=O)(=O)CC1Nc2ccc(C(=O)NCc3ccc(Cl)cc3)cc2NC1=O (stereo not drawn) | -2.2% | –
Cc1ccc(C)n1NC(=O)c1ccc([N+](=O)[O-])cc1 | -23.3% | –
COc1ccc(/C=C(/NC(=O)c2ccco2)C(=O)Nc2ccc(C(C)=O)cc2)cc1 | -6.99% | –
O=C(NCCc1ccccc1)c1ccc2c(c1)N(Cc1ccccc1)C(=O)c1ccccc1S2(=O)=O | -6.43% | –
COC(=O)C1=CN(Cc2ccc(OC)cc2)C=C(C(=O)OC)C1c1ccc(O)c(OC)c1 | 31.3% | –
Cc1cc(NC(=O)CCC(=O)N(CC(=O)NC2CCCC2)c2ccc(F)cc2)no1 | -9.59% | –
CCN(CC)c1ccc(C(=O)NNC(=O)CCc2nc3ccccc3c(=O)[nH]2)cc1 | 1.8% | –
COc1ccc(CCN2C(=O)CC(N3CCC(C(N)=O)CC3)C2=O)cc1OC (stereo not drawn) | – | 3.16 µM (active)
COC(=O)c1ccc(CSc2ccc3nnc(-c4ccccc4)n3n2)o1 | – | 56.2 µM (active)
CCOC(=O)C(=CNNc1ccsc1C(=O)OC)C(=O)OCC | – | 20 µM (active)
CCN1C(=O)[C@@H]2[C@@H](c3ccc(-c4cccc(Cl)c4)cc3)N3CCC[C@@]3(C(=O)OC)[C@@H]2C1=O | – | 22.4 µM (active)
CCOc1ccccc1CNC(=O)C1CCCN(S(=O)(=O)c2ccc3c(ccn3C)c2)C1 (stereo not drawn) | 2.74% | –

Compound | activity change, negative = inhibition | Potency
CCOC(=O)c1ccccc1NC(=O)CC1Nc2ccccc2NC1=O (stereo not drawn) | – | 39.8 µM (active)
Brc1cccc(-c2nnn3c2nc(NC2CCCCC2)c2ccccc23)c1 | 37% | –
COC(=O)CC1Oc2ccccc2-n2cc(-c3ccccc3)nc21 (stereo not drawn) | 7.28% | –
CCOC(=O)CSc1nc(C)c(Oc2ccc(Cl)cc2Cl)c(=O)[nH]1 | 0.0744% | –
O=C(CCN1CCCCC1)N=Nc1c(O)[nH]c2ccccc12 | – | 11.2 µM (active)
CCOC(=O)c1ccc(COC(=O)CCc2nc(-c3ccccc3)c(-c3ccccc3)o2)cc1 | 2.19% | –
COc1ccc(-c2nc(CS(=O)CC(=O)NCc3ccccn3)c(C)o2)cc1 (stereo not drawn) | – | 17.8 µM (active)
Cc1ccc(Nc2c(-c3ccc(C)cc3)nc3cnccn23)cc1 | -3.11% | –
COc1ccc(NC(=O)CCC(=O)Nc2cc(OC)c(NC(=O)c3ccco3)cc2OC)c(OC)c1 | 1.32% | –
O=C(CCCOc1ccccc1)NCc1ccco1 | 8.7% | –
CCn1c(=O)cc(SCC(=O)NCc2ccc3c(c2)OCO3)c2ccccc21 | -0.229% | –
O=C(/C=C/c1ccccc1Cl)Nc1ccc(S(=O)(=O)Nc2ncccn2)cc1 | 6.23% | –
Cc1ccc(C2=NN(C(=O)COc3ncnc4ccccc34)C(c3ccco3)C2)cc1 (stereo not drawn) | -12.3% | –
CC(C)OC(=O)CN1CCN(c2ccc(Cl)cc2)CC1 | -6.1% | –
CCOC(=O)C1CCCN(C(=O)c2ccc(-n3ccc4ccccc43)s2)C1 (stereo not drawn) | 9.63% | –
CC(C)c1ccc(C2C(C(=O)c3ccco3)=C(O)C(=O)N2CC2CCCO2)cc1 (stereo not drawn) | 12.7% | –
Cc1cccn2c(=O)c(C(=O)NC(C)c3ccccc3)cnc12 (stereo not drawn) | -2.19% | –
Cc1ccc(Cc2c(C)nc3nc(SCC(=O)NCCN4CCOCC4)nn3c2C)cc1 | -11.8% | –
CCOC(=O)Nc1sc(C(=O)N(C)C)c(C)c1C(=O)OCC | -17% | –
CCC1=Nc2cc(C(=O)NCCCN3CCOCC3)ccc2Sc2ccc(Br)cc21 | 4.06% | –
CC(OC(=O)c1ccc2ccccc2n1)C(=O)c1ccccc1 (stereo not drawn) | -3.31% [at 57.1 µM] | –
Cc1ccc(C(=O)Nc2ccc(OCc3cc(=O)n4c(C)csc4n3)cc2)cc1 | 0.173% | –
C=Cn1c(C(=O)O)ccc1-c1ccc(OC)cc1 | -6.86% | –
CCOC(=O)N1CCN(CC(=O)n2c(C)c(C)c3ccccc32)CC1 | -20.4% | –
